Bioassay records from PubChem.
IDH1 R132H inh – qHTS for Inhibitors of mutant isocitrate dehydrogenase 1 (IDH1): qHTS. IDH1-R132H enzyme, NADPH consumption, diaphorase/resazurin fluorescence. Potency, µM (doses to about 76.6 µM), for inactives: at the highest dose activity change, negative = inhibition, actives largely listed as inhibitors. hit rate 0.093% among 390,000; further: on the % scale 0 is the no-effect control and ±100 the full control effect; nearly all actives have a fitted effect of over 65% in size
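IDH1-R132H (0.5 ug/mL) preincubated 30 min with compound, then NADPH (0.016 mM) and alpha-KG (2 mM) added; 80 min at RT, pH 7.5. Remaining NADPH coupled via diaphorase/resazurin to fluorescence (540/590 nm); concentration-response curves normalized to no-enzyme control.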
TrxR1 substrate – qHTS Assay for Substrates of Mammalian Selenoprotein Thioredoxin Reductase 1 (TrxR1): qHTS; Thioredoxin reductase 1, cytoplasmic (Rattus norvegicus), O89049; purified TrxR1 substrate turnover, NADPH consumption readout; Potency, µM (titrated, usually from 114 µM), for inactives: top-dose activity change, negative = substrate turnover; hit rate 0.01% among 390,000; AID 588456, 2011; further: on the % scale 0 is the no-effect control and ±100 the full control effect; nearly all actives have a fitted effect of over 50% in size
Target sequence (O89049 whole entry, looked up): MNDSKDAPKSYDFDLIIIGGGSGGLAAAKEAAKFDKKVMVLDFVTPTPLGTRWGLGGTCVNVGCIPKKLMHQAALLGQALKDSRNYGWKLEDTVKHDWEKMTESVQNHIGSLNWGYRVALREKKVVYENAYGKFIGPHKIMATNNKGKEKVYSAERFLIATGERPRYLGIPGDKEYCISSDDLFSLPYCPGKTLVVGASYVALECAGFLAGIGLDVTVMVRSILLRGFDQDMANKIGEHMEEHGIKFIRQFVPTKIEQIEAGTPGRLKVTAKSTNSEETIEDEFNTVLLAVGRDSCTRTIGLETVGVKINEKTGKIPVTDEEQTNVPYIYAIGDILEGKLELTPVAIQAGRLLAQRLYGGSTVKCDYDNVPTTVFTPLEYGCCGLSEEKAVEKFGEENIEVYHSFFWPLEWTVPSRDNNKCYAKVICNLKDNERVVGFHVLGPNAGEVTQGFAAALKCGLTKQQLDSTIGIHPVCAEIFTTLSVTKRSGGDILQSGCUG
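Rat TrxR1, dispensed at 90 nM, was prereduced with 400 uM NADPH (final) for 5 min at ~22 deg C, then incubated with compound 15 min before 400 uM selenite. A first-read NADPH fluorescence drop versus no-compound background flagged substrates.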
GLP1R cytotox – qHTS of GLP-1 Receptor Inverse Agonists: Cytotox Screen; hit rate 0.13% among 410,000; Potency, µM (series often up to 38.3 µM), without a hit: top-dose activity change, negative = inhibition, usual class: inhibitors; AID 624418, 2012; HEK293 cAMP-luciferase reporter cells, luminescence, 24 h;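 further: loss of luciferase light is scored as toxicity; on the % scale 0 is the no-effect control and ±100 the full control effect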
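Step one: seed cells (200 cells/uL, DMEM with 10% Nu serum, 1% pen-strep). Step two: 12-hour incubation at 37 deg C. Step three: pin 23 nL compound, incubate 24 hr. Step four: add luciferase reagent, read luminescence 12 min later.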
TrxR1 inh – qHTS Assay for Inhibitors of Mammalian Selenoprotein Thioredoxin Reductase 1 (TrxR1): qHTS. Thioredoxin reductase 1, cytoplasmic (Rattus norvegicus), O89049. recombinant rTrxR1, NADPH fluorescence consumption, selenite substrate. Potency, µM (doses to about 114 µM), for inactives: top-dose activity change, negative = inhibition, hits mostly inhibitors. hit rate 1% among 390,000. AID 588453, 2011; further: on the % scale 0 is the no-effect control and ±100 the full control effect; nearly all actives have a fitted effect of over 65% in size
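Rat TrxR1 (90 nM in the dispensed reagent) was pre-reduced with 400 uM NADPH for 5 min at room temperature, then incubated with compound for 15 min. After 400 uM selenite was added, NADPH fluorescence (Ex 340/Em 450 nm) was followed for 8 min.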
GLP1R ag – qHTS of GLP-1 Receptor Agonists. AID 624172, 2012. HEK293 GLP-1R CRE-luciferase, luminescence, 4-6 h; cells express a hypersensitive GLP-1R form. Glucagon-like peptide 1 receptor (Homo sapiens), P43220. hit rate 0.007% among 380,000. Potency, µM (titrated, usually from 45.6 µM), for inactives: at the highest dose activation, most hits filed as activators; further: % of control where 0% means no effect
GLP-1R inv ag – qHTS of GLP-1 Receptor Inverse Agonists (Inhibition Mode); Potency, µM (series often up to 38.3 µM), inactives show at the highest dose activity change, negative = inhibition, hits mostly inhibitors; hit rate 1.6% among 410,000; HEK293 GLP-1R CRE-luciferase, luminescence, 24 h; GLP-1R form is constitutively active; Glucagon-like peptide 1 receptor (Homo sapiens), P43220; AID 624417, 2012; further: on the % scale 0 is the no-effect control and ±100 the full control effect; nearly all actives have a fitted effect of over 55% in size
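Using stably transfected HEK293 (constitutively active GLP-1R, cAMP-luciferase reporter), compounds were incubated 24 hr and luciferase measured by luminescence.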
* = called active by the depositor; [ ] = dose if it differs, or a comment. Sampled rows, rich in hits. Any-hit rate of the full collection: about 2.7%. The call rests on the fitted dose curve; in most records, active means well fitted curve in the direction sought with a large enough effect; inconclusive means small, poorly fitted or top-dose-only effect, or another doubt; inactive means no such curve, though single readings can be large; an effect the other way counts as inactive or inconclusive. Potency means the concentration at half of the fitted maximal effect.

What do the screens show for `CC(C)N(C(=O)CCl)c1ccccc1`?
IDH1 R132H inh: 19%; TrxR1 substrate: 12%; GLP1R cytotox: -18%; TrxR1 inh: 20µM*; GLP1R ag: 9%; GLP-1R inv ag: inconclusive

What do the screens show for `CCOC(=O)C1(CCOc2ccccc2)CCN(Cc2ccccc2OC)CC1`?
IDH1 R132H inh: 0%; TrxR1 substrate: -4%; GLP1R cytotox: -20%; TrxR1 inh: 17%; GLP1R ag: 6%; GLP-1R inv ag: 8.9µM*

Results for COc1ccc(C[C@H](C)NC[C@@H](O)c2ccc(O)c(NC=O)c2)cc1 ?
IDH1 R132H inh: 5%; TrxR1 substrate: 8%; GLP1R cytotox: -1%; TrxR1 inh: 24%; GLP1R ag: inconclusive; GLP-1R inv ag: 41%

How did Cc1ccc(N2C(=O)NC(=O)/C(=C\C=C\c3ccco3)C2=O)cc1 do in these assays?
IDH1 R132H inh: -8%; TrxR1 substrate: -9%; GLP1R cytotox: inconclusive; TrxR1 inh: inconclusive; GLP1R ag: 0%; GLP-1R inv ag: inconclusive

How did CN(C(=O)CSc1nc2ccc(NC(=O)COc3ccc(Cl)cc3)cc2s1)c1ccccc1 do in these assays?
IDH1 R132H inh: -3%; TrxR1 substrate: 4%; GLP1R cytotox: -9%; TrxR1 inh: 23%; GLP-1R inv ag: 5.6µM*

Results for Cc1cc(N(CCCl)CCCl)ccc1/C=N/NC(=O)c1ccco1 ?
IDH1 R132H inh: -2%; TrxR1 substrate: 16%; GLP1R cytotox: -19%; TrxR1 inh: -17%; GLP1R ag: 15%; GLP-1R inv ag: -42%

What do the screens show for `COc1ccccc1CC(=O)Nc1ccc([N+](=O)[O-])cc1O`?
IDH1 R132H inh: -1%; TrxR1 substrate: -3%; GLP1R cytotox: inconclusive; TrxR1 inh: 12%; GLP1R ag: 0%; GLP-1R inv ag: inconclusive

What do the screens show for `CCC(C)Nc1ccc(NC(C)CC)cc1` (stereo not drawn)?
IDH1 R132H inh: 6%; TrxR1 substrate: inconclusive; GLP1R cytotox: inconclusive; TrxR1 inh: 20µM*; GLP1R ag: -8%; GLP-1R inv ag: inconclusive

What do the screens show for `C[C@@H]1CN([C@@H](C)CO)S(=O)(=O)c2ccc(Br)cc2O[C@H]1CN(C)C(=O)Nc1ccc(C(F)(F)F)cc1`?
IDH1 R132H inh: inconclusive; GLP1R cytotox: -8%; GLP1R ag: 0%; GLP-1R inv ag: 7.9µM*

What do the screens show for `COc1cc2c(cc1OC)CN(c1ccc([N+](=O)[O-])c(C(F)(F)F)c1)CC2`?
IDH1 R132H inh: 4%; TrxR1 substrate: -22%; GLP1R cytotox: 10µM*; TrxR1 inh: -22%; GLP1R ag: -7%; GLP-1R inv ag: 7.9µM*

Results for CCOC(=O)C(O)(c1ccc(N(C)C(=O)c2ccc(Cl)c(Cl)c2)cc1)C(F)(F)F (stereo not drawn) ?
IDH1 R132H inh: 3%; TrxR1 substrate: -2%; GLP1R cytotox: -19%; TrxR1 inh: 11%; GLP1R ag: 16%; GLP-1R inv ag: inconclusive

Results for CCc1ccccc1N1C(=O)N(Cc2ccccc2C)c2ccccc2S1(=O)=O ?
IDH1 R132H inh: 4%; TrxR1 substrate: 7%[57.1 µM]; GLP1R cytotox: -6%; TrxR1 inh: 19%[57.1 µM]; GLP1R ag: -2%; GLP-1R inv ag: inconclusive

How did Cc1ccc(/C=C2\C(=O)NC(=S)N(c3cccc(F)c3)C2=O)o1 do in these assays?
IDH1 R132H inh: -10%; TrxR1 substrate: -3%; GLP1R cytotox: -6%; TrxR1 inh: 7.9µM*; GLP1R ag: -2%; GLP-1R inv ag: -1%

Results for CN1C(=O)/C(=C\c2ccc(N3CCCCC3)o2)C(=O)NC1=S ?
IDH1 R132H inh: 5%; TrxR1 substrate: 17%[57.1 µM]; GLP1R cytotox: -24%; TrxR1 inh: -12%[57.1 µM]; GLP1R ag: -1%; GLP-1R inv ag: 49%

What do the screens show for `O=[N+]([O-])c1ccc(O)c([N+](=O)[O-])c1`?
IDH1 R132H inh: 0%; TrxR1 substrate: -12%; GLP1R cytotox: 0%; TrxR1 inh: -14%; GLP1R ag: 0%; GLP-1R inv ag: 9%

What do the screens show for `Cn1nc(-c2ccccc2)nc2c(=O)n(C)c(=O)nc1-2`?
TrxR1 substrate: 40µM*; TrxR1 inh: inconclusive

Results for CN(C)C(=O)Oc1ccc(OC(=O)c2ccccc2)cc1 ?
IDH1 R132H inh: 2%; TrxR1 substrate: 2%[57.1 µM]; GLP1R cytotox: -9%; TrxR1 inh: 9%[57.1 µM]; GLP1R ag: -3%; GLP-1R inv ag: 34%

Results for Cc1ccccc1-n1c(/C=C/c2c(C)[nH]c3ccccc23)nc2ccccc2c1=O ?
IDH1 R132H inh: 16%; TrxR1 substrate: -14%; GLP1R cytotox: -11%; TrxR1 inh: inconclusive; GLP-1R inv ag: 4µM*

Results for COc1ccc(/C=C2\C(=O)NC(=S)N(C)C2=O)cc1C ?
IDH1 R132H inh: 0%; TrxR1 substrate: -3%[57.1 µM]; GLP1R cytotox: -1%; TrxR1 inh: inconclusive; GLP1R ag: 2%; GLP-1R inv ag: -20%

How did COc1ccc(CN2CCN(C(=O)COc3ccc4ccccc4c3)CC2)c(OC)c1 do in these assays?
IDH1 R132H inh: -7%; TrxR1 substrate: -11%; GLP1R cytotox: -4%; TrxR1 inh: -14%; GLP1R ag: -1%; GLP-1R inv ag: 10µM*

Results for Cc1ccc(NC(=O)c2ccccc2NS(=O)(=O)c2ccc(Cl)s2)cc1S(=O)(=O)N1CCOCC1 ?
IDH1 R132H inh: -13%; TrxR1 substrate: -6%; GLP1R cytotox: inconclusive; TrxR1 inh: -1%; GLP1R ag: -4%; GLP-1R inv ag: inconclusive

Results for Cc1ccc(S(=O)(=O)Oc2ccccc2C=C2C(=O)N(C)C(=O)N(C)C2=O)cc1 ?
IDH1 R132H inh: 0%; TrxR1 substrate: -3%; GLP1R cytotox: -6%; TrxR1 inh: 50µM*; GLP1R ag: -10%; GLP-1R inv ag: inconclusive

How did CN1CCN(c2ccc(/C=C3\C(=O)NC(=S)N(c4cccc(Br)c4)C3=O)o2)CC1 do in these assays?
IDH1 R132H inh: 2%; TrxR1 substrate: -24%; GLP1R cytotox: inconclusive; TrxR1 inh: inconclusive; GLP1R ag: 1%; GLP-1R inv ag: 74%

Results for CC(C)OCCCNC(=O)c1c(N)n(Cc2cccs2)c2nc3ccccc3nc12 ?
IDH1 R132H inh: -6%; TrxR1 substrate: 109%; GLP1R cytotox: 246%; TrxR1 inh: 39%; GLP1R ag: -10%; GLP-1R inv ag: 11µM*
